Measurements from PubChem BioAssay (NCATS).
Records with an inconclusive call do not appear. Entries that show only a call come without a potency. Unmarked numbers belong to inactive results. Active and inactive are the calls of the source. Calls follow the shape of the dose curve; as a rule, active = well fitted curve in the direction sought with a large enough effect; inconclusive = small, poorly fitted or top-dose-only effect, or another doubt; inactive = no such curve, though single readings can be large; an effect the other way counts as inactive or inconclusive.

Experiments:
CRL-7250 = normal cell line; experiment: Cytotoxic Profiling of Annotated Libraries Using Quantitative High-Throughput Screening (AID 1296008); details: Five cell lines viability, CellTiter-Glo ATP luminescence, 48-72 h; max response: stronger effect = lower value; also: nearly all actives have a fitted effect of over 60% in size; also: potency is read from the fitted curve at half-maximal effect
How it was run: (§1)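 Cytotoxicity was measured as CellTiter-Glo ATP luminescence, read after 10 min at room temperature. Compound treatment of the cells lasted 48 or 72 hr at 37 degrees Celsius in a qHTS format.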

HaCat [1] = experiment: as above; details: Five cell lines viability, CellTiter-Glo ATP luminescence, 48-72 h; max response: stronger effect = lower value
How it was run: as §1

KB-3-1 = experiment: as above; details: Five cell lines viability, CellTiter-Glo ATP luminescence, 48-72 h; max response: stronger effect = lower value
How it was run: as §1

NIH3T3 [2] = experiment: as above; details: Five cell lines viability, CellTiter-Glo ATP luminescence, 48-72 h; max response: stronger effect = lower value
How it was run: as §1

NIH3T3 [3] = experiment: qHTS assay to identify novel small-molecules to repurpose for Merkel cell carcinoma treatment (AID 1296009); details: MCC and control cell lines, CellTiter-Glo viability, 72 h; at 44.8 µM (top of the series) unless noted; also: nearly all actives have a fitted effect of over 60% in size
How it was run: (§2)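 Cell viability measured by CellTiter-Glo following 72 hr compound treatment at 37 degree celsius, with NPC and MIPE libraries tested in 8- and 11-point concentration series.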

C33A = experiment: Primary qHTS to identify gynecologic anti-cancer compounds using libraries of approved drugs and bioactive compounds (AID 1345084); details: Gynecologic cancer cell panel viability, ATPlite luminescence, 48 h; series mostly up to 57.5 µM; also: nearly all actives have a fitted effect of over 55% in size
How it was run: (§3)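 48 h compound exposure at 37 C, 5% CO2; five-point qHTS. ATPlite luminescence readout of cell ATP.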

CAOV3 = experiment: as above; details: Gynecologic cancer cell panel viability, ATPlite luminescence, 48 h; series mostly up to 57.5 µM
How it was run: as §3

CASKI = experiment: as above; details: Gynecologic cancer cell panel viability, ATPlite luminescence, 48 h; series mostly up to 57.5 µM
How it was run: as §3

Es-2 = experiment: as above; details: Gynecologic cancer cell panel viability, ATPlite luminescence, 48 h; series mostly up to 57.5 µM
How it was run: as §3

HeLa = experiment: as above; details: Gynecologic cancer cell panel viability, ATPlite luminescence, 48 h; series mostly up to 57.5 µM
How it was run: as §3

Hek293T = experiment: as above; details: Gynecologic cancer cell panel viability, ATPlite luminescence, 48 h, control line for the selectivity index; series mostly up to 57.5 µM
How it was run: as §3

JEG-3 = experiment: as above; details: Gynecologic cancer cell panel viability, ATPlite luminescence, 48 h; series mostly up to 57.5 µM
How it was run: as §3

HACAT [4] = experiment: qHTS assay to identify novel small-molecules to repurpose for Merkel cell carcinoma treatment (AID 1296009); details: MCC and control cell lines, CellTiter-Glo viability, 72 h; at 44.8 µM (top of the series) unless noted; also: nearly all actives have a fitted effect of over 60% in size
How it was run: as §2

Compound: CC1(C)CC[C@]2(C(=O)O)CC[C@]3(C)C(=CCC4[C@@]5(C)CC[C@H](O[C@@H]6O[C@H](C(=O)O)[C@@H](O)[C@H](O)[C@H]6O)C(C)(C)C5CC[C@]43C)C2C1 (stereo not given in full)
- max response (CRL-7250): -10.5%
- max response (HaCat [1]): -12.1%
- max response (KB-3-1): 4.15%
- outcome (NIH3T3 [2]): inactive
- outcome (NIH3T3 [3]): inactive [at 17.4 µM]
- Potency (C33A): inactive
- Potency (CAOV3): inactive
- outcome (CASKI): inactive
- Potency (Es-2): inactive
- Potency (HeLa): inactive
- Potency (Hek293T): inactive
- Potency (JEG-3): inactive

Compound: Oc1ccc2c(-c3c(-c4ccccn4)nn4c3CCC4)ccnc2c1
- max response (CRL-7250): -1.66%
- outcome (HaCat [1]): inactive
- max response (KB-3-1): -4.91%
- Potency (NIH3T3 [2]): 13 µM (active)
- outcome (HACAT [4]): inactive
- Potency (C33A): inactive
- Potency (CAOV3): inactive
- outcome (CASKI): inactive
- Potency (Es-2): inactive
- Potency (HeLa): inactive
- Potency (Hek293T): inactive
- Potency (JEG-3): inactive

Compound: CC1=C(C(=O)OC2OC(COC3OC(CO)C(O)C(O)C3O)C(O)C(O)C2O)C(C)(C)CCC1 (stereo not given)
- max response (CRL-7250): -6.15%
- outcome (HaCat [1]): inactive
- outcome (KB-3-1): inactive
- max response (NIH3T3 [2]): 0.403%
- outcome (HACAT [4]): inactive [at 17.4 µM]
- Potency (C33A): inactive
- Potency (CAOV3): inactive
- outcome (CASKI): inactive
- Potency (Es-2): inactive
- Potency (HeLa): inactive
- Potency (Hek293T): inactive
- Potency (JEG-3): inactive

Compound: CC(=O)O[C@@H]1[C@H](OC(C)=O)C[C@@]2(C)C(CC[C@@H](C)[C@]23Cc2c(O)cc4c(c2O3)CN([C@@H](CCC(=O)O)C(=O)O)C4=O)C1(C)C (stereo not given in full)
- max response (CRL-7250): -2.81%
- max response (HaCat [1]): -30.9%
- max response (KB-3-1): 5.86%
- outcome (NIH3T3 [2]): inactive
- outcome (NIH3T3 [3]): inactive [at 17.4 µM]
- Potency (C33A): inactive
- Potency (CAOV3): inactive
- outcome (CASKI): inactive
- Potency (Es-2): inactive
- Potency (HeLa): inactive
- Potency (Hek293T): inactive
- Potency (JEG-3): inactive

Compound: C[C@@H]1O[C@@H](O[C@H]2[C@H](OC(=O)[C@]34CCC(C)(C)C[C@H]3C3=CCC5[C@@]6(C)CC[C@H](O[C@@H]7O[C@H](CO[C@@H]8OC[C@H](O)[C@H](O)[C@H]8O[C@@H]8OC[C@@H](O)[C@H](O)[C@H]8O)[C@@H](O)[C@H](O)[C@H]7O)C(C)(C)C6CC[C@@]5(C)[C@]3(C)C[C@H]4O)O[C@H](CO)[C@@H](O)[C@@H]2O)[C@H](O[C@@H]2O[C@H](CO)[C@@H](O)[C@H](O)[C@H]2O)[C@H](O)[C@H]1O[C@@H]1OC[C@@H](O)[C@H](O[C@@H]2OC[C@@H](O)[C@H](O)[C@H]2O)[C@H]1O (stereo not given in full)
- max response (CRL-7250): 0.998%
- outcome (HaCat [1]): inactive
- max response (KB-3-1): -0.626%
- max response (NIH3T3 [2]): -3.82%
- outcome (HACAT [4]): inactive [at 4.96 µM]
- activity change, negative = cytotoxicity (C33A): 6.83% [at 6.55 µM]
- activity change, negative = cytotoxicity (CAOV3): -0.37% [at 6.55 µM]
- activity change, negative = cytotoxicity (CASKI): -2.72% [at 6.55 µM]
- activity change, negative = cytotoxicity (Es-2): -1.37% [at 6.55 µM]
- activity change, negative = cytotoxicity (HeLa): 0.0394% [at 6.55 µM]
- activity change, negative = cytotoxicity (Hek293T): 6.55% [at 6.55 µM]
- activity change, negative = cytotoxicity (JEG-3): 9.73% [at 6.55 µM]

Compound: CC(=O)OCC1OC(O[C@H]2CC[C@]34C[C@]35CC(O)[C@]3(C)[C@@H]([C@H](C)CC/C=C(\C)C(=O)O)C(O)C[C@@]3(C)C5CC[C@H]4C2(C)C)C(O)C(O)C1OC1OCC(O)C(O)C1O (stereo not given in full)
- max response (CRL-7250): -0.106%
- max response (HaCat [1]): 2.3%
- max response (KB-3-1): 7.5%
- outcome (NIH3T3 [2]): inactive
- outcome (NIH3T3 [3]): inactive [at 9.27 µM]
- activity change, negative = cytotoxicity (C33A): -4.66% [at 11.6 µM]
- activity change, negative = cytotoxicity (CAOV3): -5.98% [at 11.6 µM]
- activity change, negative = cytotoxicity (CASKI): -12.9% [at 11.6 µM]
- activity change, negative = cytotoxicity (Es-2): -0.425% [at 11.6 µM]
- activity change, negative = cytotoxicity (HeLa): 6.1% [at 11.6 µM]
- activity change, negative = cytotoxicity (Hek293T): -4.45% [at 11.6 µM]
- activity change, negative = cytotoxicity (JEG-3): -9.54% [at 11.6 µM]

Compound: COc1cc(C(CO)C(OC2OC(CO)C(O)C(O)C2O)c2ccc(O)c(OC)c2)ccc1O (stereo not given)
- outcome (CRL-7250): inactive
- outcome (HaCat [1]): inactive
- max response (KB-3-1): 3.11%
- outcome (NIH3T3 [2]): inactive
- outcome (HACAT [4]): inactive [at 17.4 µM]
- outcome (NIH3T3 [3]): inactive [at 17.4 µM]
- Potency (C33A): inactive
- Potency (CAOV3): inactive
- outcome (CASKI): inactive
- Potency (Es-2): inactive
- Potency (HeLa): inactive
- Potency (Hek293T): inactive
- Potency (JEG-3): inactive

Compound: CC1(C)O[C@H]2CC(=O)OC[C@@]23C1=C(O)C(=O)[C@]1(C)C3CC[C@@]2(C)[C@H](c3ccoc3)OC(=O)[C@H]3O[C@]321 (stereo not given in full)
- outcome (CRL-7250): inactive
- outcome (HaCat [1]): inactive
- outcome (KB-3-1): inactive
- outcome (NIH3T3 [2]): inactive
- outcome (HACAT [4]): inactive [at 17.4 µM]
- outcome (NIH3T3 [3]): inactive [at 17.4 µM]
- Potency (C33A): inactive
- Potency (CAOV3): inactive
- outcome (CASKI): inactive
- Potency (Es-2): inactive
- Potency (HeLa): inactive
- Potency (Hek293T): inactive
- Potency (JEG-3): inactive

Compound: CCC12CCCN3CCc4c(n(c5ccccc45)C(O)C1)C32 (stereo not given)
- max response (CRL-7250): -2.83%
- outcome (HaCat [1]): inactive
- outcome (KB-3-1): inactive
- max response (NIH3T3 [2]): -1.2%
- outcome (HACAT [4]): inactive
- Potency (C33A): inactive
- Potency (CAOV3): inactive
- outcome (CASKI): inactive
- Potency (Es-2): inactive
- Potency (HeLa): inactive
- Potency (Hek293T): inactive
- Potency (JEG-3): inactive
